# Test results published in article PMC7862700, “An all-to-all approach to the identification of sequence-specific readers for epigenetic DNA modifications on cytosine”.
# Key:
# Test in all cases: DAPPL (digital affinity profiling via proximity ligation, sequencing); 10 mM Tris-HCl pH 7.5, 50 mM NaCl, 1 mM DTT, 4% glycerol, room temperature, 30 min; GST-TFs on glutathione beads, 16-mer random dsDNA library, 0.1% formaldehyde crosslink after washing; high values mean tight binding
# FEV = biological target: T1, FEV (Homo sapiens, UniProt Q99581 1-238); conditions: protein: recombinant; tags: N-terminal GST; dsDNA, one strand shown
# T1 sequence: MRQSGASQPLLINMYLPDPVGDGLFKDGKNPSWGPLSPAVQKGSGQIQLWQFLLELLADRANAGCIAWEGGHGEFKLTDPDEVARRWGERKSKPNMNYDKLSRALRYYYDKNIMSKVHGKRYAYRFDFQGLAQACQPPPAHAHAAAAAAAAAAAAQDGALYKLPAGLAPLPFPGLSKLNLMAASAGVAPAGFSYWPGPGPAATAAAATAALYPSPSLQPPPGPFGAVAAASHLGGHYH
# Procedure, shortened: (§1)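 Binding signal is defined as a hexamer's read frequency for one factor over its frequency for the tag-only sample. To obtain reads, GST-fused human transcription factors were expressed in yeast, captured on glutathione beads, barcoded with DNA and pooled with that sample. Pools met 200 nmole of a 16-mer random double-stranded DNA library in Tris/NaCl/DTT/glycerol buffer for 30 min at room temperature before washing, 0.1% formaldehyde crosslinking, proximity ligation (BsaI/T4 ligase, 1 h, 37 °C), PCR and Illumina NextSeq500 sequencing.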
# ETV5 = ETV5 (Homo sapiens, UniProt P41161 1-510); conditions: protein: recombinant; tags: N-terminal GST; dsDNA, one strand shown
# ETV5, sequence (P41161 whole entry): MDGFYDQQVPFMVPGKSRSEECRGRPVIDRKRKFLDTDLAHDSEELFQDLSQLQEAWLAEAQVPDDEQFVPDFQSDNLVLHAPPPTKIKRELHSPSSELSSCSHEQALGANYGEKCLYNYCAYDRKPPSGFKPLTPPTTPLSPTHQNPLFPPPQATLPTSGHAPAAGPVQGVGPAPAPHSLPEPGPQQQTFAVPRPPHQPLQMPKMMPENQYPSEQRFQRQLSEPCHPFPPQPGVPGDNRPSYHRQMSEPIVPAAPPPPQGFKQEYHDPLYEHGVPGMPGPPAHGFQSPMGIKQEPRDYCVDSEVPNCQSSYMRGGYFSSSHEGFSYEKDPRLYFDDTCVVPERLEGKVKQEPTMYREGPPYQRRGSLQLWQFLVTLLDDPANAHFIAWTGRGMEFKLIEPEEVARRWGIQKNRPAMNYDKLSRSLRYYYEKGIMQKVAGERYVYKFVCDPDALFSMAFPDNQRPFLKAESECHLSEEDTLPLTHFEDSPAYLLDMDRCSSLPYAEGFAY
# Procedure, shortened: as §1
# HSF1 = HSF1 (Homo sapiens, UniProt Q00613 1-529); conditions: protein: recombinant; tags: N-terminal GST; chain copies: 3; dsDNA, one strand shown
# HSF1, sequence (Q00613 whole entry): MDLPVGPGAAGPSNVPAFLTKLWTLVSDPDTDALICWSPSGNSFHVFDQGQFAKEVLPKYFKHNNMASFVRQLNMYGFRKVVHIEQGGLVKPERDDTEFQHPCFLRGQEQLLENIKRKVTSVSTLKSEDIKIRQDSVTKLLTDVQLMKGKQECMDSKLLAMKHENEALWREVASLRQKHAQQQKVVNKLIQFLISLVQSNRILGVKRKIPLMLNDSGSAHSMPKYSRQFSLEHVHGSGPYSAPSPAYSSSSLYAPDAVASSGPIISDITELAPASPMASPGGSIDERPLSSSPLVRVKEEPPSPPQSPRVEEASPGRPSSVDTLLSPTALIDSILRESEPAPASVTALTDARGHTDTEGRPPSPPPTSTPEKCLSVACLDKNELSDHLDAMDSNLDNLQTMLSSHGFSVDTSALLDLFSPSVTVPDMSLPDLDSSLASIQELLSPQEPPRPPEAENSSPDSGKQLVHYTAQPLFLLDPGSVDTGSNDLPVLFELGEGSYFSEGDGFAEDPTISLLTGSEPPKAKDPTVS
# Procedure, shortened: as §1
# SPIC = biological target: T2, SPIC (Homo sapiens, UniProt Q8N5J4 1-248); conditions: protein: recombinant; tags: N-terminal GST; dsDNA, one strand shown
# T2 sequence: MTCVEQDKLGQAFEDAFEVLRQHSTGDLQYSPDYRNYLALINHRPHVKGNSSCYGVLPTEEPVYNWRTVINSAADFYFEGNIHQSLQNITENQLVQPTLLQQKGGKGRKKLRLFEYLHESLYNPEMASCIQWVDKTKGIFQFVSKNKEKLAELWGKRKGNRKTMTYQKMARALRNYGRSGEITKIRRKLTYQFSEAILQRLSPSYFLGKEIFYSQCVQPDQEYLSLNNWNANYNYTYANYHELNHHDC
# Procedure, shortened: as §1
# ELF4 = ELF4 (Homo sapiens, UniProt Q99607 1-663); conditions: protein: recombinant; tags: N-terminal GST; dsDNA, one strand shown
# ELF4, sequence (Q99607 whole entry): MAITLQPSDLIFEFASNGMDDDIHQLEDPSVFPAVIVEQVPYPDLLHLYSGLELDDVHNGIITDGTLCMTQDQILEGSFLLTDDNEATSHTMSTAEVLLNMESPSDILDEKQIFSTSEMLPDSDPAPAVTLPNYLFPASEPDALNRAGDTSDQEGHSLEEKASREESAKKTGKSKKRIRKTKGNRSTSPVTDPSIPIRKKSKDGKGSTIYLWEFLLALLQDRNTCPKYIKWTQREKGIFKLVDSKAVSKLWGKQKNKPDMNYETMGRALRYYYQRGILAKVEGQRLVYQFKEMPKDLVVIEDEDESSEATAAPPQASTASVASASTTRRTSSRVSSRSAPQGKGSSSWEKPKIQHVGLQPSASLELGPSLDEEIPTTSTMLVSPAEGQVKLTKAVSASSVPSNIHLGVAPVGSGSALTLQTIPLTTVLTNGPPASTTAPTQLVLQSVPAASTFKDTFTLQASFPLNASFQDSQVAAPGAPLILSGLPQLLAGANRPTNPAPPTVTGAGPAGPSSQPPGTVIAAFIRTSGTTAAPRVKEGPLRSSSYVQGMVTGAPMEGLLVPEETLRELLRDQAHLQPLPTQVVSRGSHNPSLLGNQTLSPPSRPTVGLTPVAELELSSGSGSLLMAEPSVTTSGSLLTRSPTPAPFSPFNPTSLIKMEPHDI
# Procedure, shortened: as §1
# ELK4 = biological target: T3, ELK4 (Homo sapiens, UniProt P28324-2 1-405); conditions: protein: recombinant; tags: N-terminal GST; dsDNA, one strand shown
# T3 sequence: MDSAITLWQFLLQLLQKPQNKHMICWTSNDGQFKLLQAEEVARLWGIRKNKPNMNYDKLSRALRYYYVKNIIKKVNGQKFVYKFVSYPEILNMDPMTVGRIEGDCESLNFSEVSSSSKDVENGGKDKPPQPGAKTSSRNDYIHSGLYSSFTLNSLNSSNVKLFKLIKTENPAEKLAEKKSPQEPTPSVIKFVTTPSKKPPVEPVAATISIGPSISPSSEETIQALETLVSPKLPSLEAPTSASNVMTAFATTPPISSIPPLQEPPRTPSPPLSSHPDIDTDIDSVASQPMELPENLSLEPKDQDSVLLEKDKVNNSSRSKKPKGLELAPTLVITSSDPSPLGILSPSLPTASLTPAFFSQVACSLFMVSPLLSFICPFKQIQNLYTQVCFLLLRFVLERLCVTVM
# Procedure, shortened: as §1
# ETV2 = biological target: T4, ETV2 (Homo sapiens, UniProt O00321 1-342); conditions: protein: recombinant; tags: N-terminal GST; dsDNA, one strand shown
# T4 sequence: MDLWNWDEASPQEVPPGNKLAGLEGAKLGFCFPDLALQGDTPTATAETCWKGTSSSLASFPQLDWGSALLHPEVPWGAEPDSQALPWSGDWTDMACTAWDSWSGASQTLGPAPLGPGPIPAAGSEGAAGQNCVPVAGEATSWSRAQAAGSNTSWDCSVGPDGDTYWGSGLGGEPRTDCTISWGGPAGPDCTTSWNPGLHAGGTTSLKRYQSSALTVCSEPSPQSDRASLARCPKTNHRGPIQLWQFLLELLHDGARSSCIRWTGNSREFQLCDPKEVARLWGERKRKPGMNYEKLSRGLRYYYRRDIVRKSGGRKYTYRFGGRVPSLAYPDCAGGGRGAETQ
# Procedure, shortened: as §1
# ELF3 = biological target: T5, ELF3 (Homo sapiens, UniProt P78545 1-371); conditions: protein: recombinant; tags: N-terminal GST; dsDNA, one strand shown
# T5 sequence: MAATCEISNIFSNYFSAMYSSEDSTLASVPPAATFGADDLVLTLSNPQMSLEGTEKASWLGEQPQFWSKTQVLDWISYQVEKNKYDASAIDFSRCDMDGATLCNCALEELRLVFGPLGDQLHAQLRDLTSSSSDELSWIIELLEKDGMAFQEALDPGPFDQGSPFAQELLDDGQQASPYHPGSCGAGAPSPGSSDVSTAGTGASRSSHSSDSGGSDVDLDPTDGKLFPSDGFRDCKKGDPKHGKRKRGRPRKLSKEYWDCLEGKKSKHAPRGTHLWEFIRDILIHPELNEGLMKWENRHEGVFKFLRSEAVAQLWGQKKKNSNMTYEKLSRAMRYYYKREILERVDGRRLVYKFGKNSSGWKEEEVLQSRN
# Procedure, shortened: as §1
# CRX = CRX (Homo sapiens, UniProt O43186 1-299); conditions: protein: recombinant; tags: N-terminal GST; dsDNA, one strand shown
# CRX, sequence (O43186 whole entry): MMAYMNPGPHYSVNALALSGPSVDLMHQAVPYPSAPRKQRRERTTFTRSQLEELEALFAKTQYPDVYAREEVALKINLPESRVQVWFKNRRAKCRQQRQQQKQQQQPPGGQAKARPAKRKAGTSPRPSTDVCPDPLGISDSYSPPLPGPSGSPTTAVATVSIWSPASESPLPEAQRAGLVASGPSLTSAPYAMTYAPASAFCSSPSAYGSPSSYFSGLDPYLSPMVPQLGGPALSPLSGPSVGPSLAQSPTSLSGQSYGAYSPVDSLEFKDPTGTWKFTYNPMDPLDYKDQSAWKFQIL
# Procedure, shortened: as §1
# ETV1 = ETV1 (Homo sapiens, UniProt P50549 1-477); conditions: protein: recombinant; tags: N-terminal GST; dsDNA, one strand shown
# ETV1, sequence (P50549 whole entry): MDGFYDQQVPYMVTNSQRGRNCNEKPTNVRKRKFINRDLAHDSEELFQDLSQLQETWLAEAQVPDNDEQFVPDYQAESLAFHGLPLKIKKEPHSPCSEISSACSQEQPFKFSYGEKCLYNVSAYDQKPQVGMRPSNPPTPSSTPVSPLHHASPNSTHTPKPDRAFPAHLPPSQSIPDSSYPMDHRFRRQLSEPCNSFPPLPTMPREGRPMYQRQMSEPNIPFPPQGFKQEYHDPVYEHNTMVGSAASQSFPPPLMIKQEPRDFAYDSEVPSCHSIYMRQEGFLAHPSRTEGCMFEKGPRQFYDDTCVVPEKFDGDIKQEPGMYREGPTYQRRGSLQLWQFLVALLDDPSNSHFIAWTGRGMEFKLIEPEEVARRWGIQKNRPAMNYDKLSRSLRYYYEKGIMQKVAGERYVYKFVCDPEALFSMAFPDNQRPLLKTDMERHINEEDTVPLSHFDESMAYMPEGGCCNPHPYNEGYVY
# Procedure, shortened: as §1
# ERF = biological target: T6, ERF (Homo sapiens, UniProt P50548 1-548); conditions: protein: recombinant; tags: N-terminal GST; dsDNA, one strand shown
# T6 sequence: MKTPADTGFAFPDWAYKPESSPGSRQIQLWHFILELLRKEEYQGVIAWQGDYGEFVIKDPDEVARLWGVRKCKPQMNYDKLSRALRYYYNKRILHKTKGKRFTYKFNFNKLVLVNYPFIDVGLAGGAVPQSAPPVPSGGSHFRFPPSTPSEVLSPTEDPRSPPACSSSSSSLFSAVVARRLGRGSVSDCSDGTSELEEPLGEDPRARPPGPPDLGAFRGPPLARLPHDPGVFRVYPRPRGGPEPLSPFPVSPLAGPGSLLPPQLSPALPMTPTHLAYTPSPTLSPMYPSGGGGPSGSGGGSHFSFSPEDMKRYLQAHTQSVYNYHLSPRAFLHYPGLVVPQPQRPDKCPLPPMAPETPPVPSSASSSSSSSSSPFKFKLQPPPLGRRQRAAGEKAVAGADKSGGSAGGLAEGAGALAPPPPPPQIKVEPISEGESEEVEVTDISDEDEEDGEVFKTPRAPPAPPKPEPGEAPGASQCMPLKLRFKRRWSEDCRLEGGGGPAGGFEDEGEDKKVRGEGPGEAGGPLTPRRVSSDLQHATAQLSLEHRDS
# Procedure, shortened: as §1
# ETV3L = biological target: T7, ETV3L (Homo sapiens, UniProt Q6ZN32 1-361); conditions: protein: recombinant; tags: N-terminal GST; dsDNA, one strand shown
# T7 sequence: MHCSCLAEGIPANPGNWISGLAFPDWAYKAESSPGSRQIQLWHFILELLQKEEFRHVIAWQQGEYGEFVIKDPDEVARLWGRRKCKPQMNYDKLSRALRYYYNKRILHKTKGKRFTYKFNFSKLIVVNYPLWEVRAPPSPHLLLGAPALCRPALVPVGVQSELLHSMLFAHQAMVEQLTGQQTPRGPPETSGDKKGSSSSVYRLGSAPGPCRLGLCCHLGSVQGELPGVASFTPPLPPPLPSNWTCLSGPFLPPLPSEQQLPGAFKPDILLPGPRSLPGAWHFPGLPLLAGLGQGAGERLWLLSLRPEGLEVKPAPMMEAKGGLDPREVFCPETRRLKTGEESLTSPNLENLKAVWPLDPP
# Procedure, shortened: as §1
# ETS2 = biological target: T8, ETS2 (Homo sapiens, UniProt P15036 1-469); conditions: protein: recombinant; tags: N-terminal GST; dsDNA, one strand shown
# T8 sequence: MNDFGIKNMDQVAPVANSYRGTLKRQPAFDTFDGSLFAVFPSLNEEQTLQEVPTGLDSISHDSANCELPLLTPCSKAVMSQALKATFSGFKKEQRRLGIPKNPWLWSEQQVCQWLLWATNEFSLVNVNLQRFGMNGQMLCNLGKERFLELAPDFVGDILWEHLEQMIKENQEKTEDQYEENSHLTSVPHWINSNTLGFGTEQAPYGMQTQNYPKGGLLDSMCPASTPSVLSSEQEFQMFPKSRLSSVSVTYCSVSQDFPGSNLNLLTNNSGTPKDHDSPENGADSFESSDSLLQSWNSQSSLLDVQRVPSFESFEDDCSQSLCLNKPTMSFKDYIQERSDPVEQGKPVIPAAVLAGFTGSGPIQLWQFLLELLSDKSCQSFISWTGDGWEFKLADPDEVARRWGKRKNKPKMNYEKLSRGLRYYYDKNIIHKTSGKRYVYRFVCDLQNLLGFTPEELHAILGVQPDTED
# Procedure, shortened: as §1
# SPDEF = biological target: T9, SPDEF (Homo sapiens, UniProt O95238 1-335); conditions: protein: recombinant; tags: N-terminal GST; dsDNA, one strand shown
# T9 sequence: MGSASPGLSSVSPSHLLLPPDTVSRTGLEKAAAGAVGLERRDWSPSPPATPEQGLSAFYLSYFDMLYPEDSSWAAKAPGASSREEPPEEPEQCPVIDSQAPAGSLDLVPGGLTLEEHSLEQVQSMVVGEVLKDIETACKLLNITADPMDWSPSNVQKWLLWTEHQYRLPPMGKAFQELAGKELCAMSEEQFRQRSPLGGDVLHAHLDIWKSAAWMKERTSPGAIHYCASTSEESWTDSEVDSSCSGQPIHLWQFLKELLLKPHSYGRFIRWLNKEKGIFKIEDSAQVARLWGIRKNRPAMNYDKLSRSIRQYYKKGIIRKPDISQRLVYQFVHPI
# Procedure, shortened: as §1
# ETV7 = biological target: T10, ETV7 (Homo sapiens, UniProt Q9Y603 1-341); conditions: protein: recombinant; tags: N-terminal GST; dsDNA, one strand shown
# T10 sequence: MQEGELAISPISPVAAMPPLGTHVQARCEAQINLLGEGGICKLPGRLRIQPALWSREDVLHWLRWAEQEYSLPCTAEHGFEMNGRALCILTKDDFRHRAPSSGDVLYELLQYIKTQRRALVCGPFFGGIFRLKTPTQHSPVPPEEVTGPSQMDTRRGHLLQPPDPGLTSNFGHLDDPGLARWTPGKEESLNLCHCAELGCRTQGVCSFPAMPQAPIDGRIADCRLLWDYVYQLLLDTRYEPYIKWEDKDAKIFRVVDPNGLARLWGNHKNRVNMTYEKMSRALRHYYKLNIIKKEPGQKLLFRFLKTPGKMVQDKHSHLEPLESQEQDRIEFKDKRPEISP
# Procedure, shortened: as §1
# ELF5 = biological target: T11, ELF5 (Homo sapiens, UniProt Q9UKW6-2 1-255); conditions: protein: recombinant; tags: N-terminal GST; dsDNA, one strand shown
# T11 sequence: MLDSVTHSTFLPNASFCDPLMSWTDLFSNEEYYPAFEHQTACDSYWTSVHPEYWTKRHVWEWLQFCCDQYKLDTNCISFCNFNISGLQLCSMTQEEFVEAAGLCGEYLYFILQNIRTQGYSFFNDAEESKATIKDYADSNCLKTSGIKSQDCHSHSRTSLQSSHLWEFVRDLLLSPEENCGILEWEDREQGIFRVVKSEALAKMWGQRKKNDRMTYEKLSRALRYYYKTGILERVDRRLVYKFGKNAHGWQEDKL
# Procedure, shortened: as §1
# ETV3 = biological target: T12, ETV3 (Homo sapiens, UniProt P41162-2 1-143); conditions: protein: recombinant; tags: N-terminal GST; dsDNA, one strand shown
# T12 sequence: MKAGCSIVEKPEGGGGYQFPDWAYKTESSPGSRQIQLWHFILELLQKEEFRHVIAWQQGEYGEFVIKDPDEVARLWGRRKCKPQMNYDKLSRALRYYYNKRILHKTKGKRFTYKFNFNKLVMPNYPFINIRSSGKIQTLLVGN
# Procedure, shortened: as §1
# ETV6 = ETV6 (Homo sapiens, UniProt P41212 1-452); conditions: protein: recombinant; tags: N-terminal GST; dsDNA, one strand shown
# ETV6, sequence (P41212 whole entry): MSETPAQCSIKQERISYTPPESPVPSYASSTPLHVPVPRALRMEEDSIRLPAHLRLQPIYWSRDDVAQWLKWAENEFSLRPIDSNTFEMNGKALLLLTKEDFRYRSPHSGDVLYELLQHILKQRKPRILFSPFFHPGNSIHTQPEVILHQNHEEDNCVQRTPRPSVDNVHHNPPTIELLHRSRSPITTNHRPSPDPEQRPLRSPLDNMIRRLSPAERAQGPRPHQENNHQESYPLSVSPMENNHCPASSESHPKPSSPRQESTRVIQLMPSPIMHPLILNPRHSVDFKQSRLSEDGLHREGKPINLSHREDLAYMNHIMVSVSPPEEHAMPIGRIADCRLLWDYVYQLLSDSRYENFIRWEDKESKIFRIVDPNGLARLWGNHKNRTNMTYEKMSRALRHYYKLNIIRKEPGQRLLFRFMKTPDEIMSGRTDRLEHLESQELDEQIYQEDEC
# Procedure, shortened: as §1
sequence,measurement,setting,value
TTGCGG,binding signal,FEV,"1.19 fold enrichment (6-mer frequency, TF over GST control)"
same,binding signal,ETV5,"1.36 fold enrichment (6-mer frequency, TF over GST control)"
same,binding signal,HSF1,"1.04 fold enrichment (6-mer frequency, TF over GST control)"
same,binding signal,SPIC,"1.47 fold enrichment (6-mer frequency, TF over GST control)"
same,binding signal,ELF4,"1.3 fold enrichment (6-mer frequency, TF over GST control)"
same,binding signal,ELK4,"1.2 fold enrichment (6-mer frequency, TF over GST control)"
same,binding signal,ETV2,"1.31 fold enrichment (6-mer frequency, TF over GST control)"
same,binding signal,ELF3,"1.42 fold enrichment (6-mer frequency, TF over GST control)"
same,binding signal,CRX,"1.05 fold enrichment (6-mer frequency, TF over GST control)"
same,binding signal,ETV1,"1.27 fold enrichment (6-mer frequency, TF over GST control)"
same,binding signal,ERF,"1.25 fold enrichment (6-mer frequency, TF over GST control)"
same,binding signal,ETV3L,"1.3 fold enrichment (6-mer frequency, TF over GST control)"
same,binding signal,ETS2,"1.21 fold enrichment (6-mer frequency, TF over GST control)"
same,binding signal,SPDEF,"1.24 fold enrichment (6-mer frequency, TF over GST control)"
same,binding signal,ETV7,"1.29 fold enrichment (6-mer frequency, TF over GST control)"
same,binding signal,ELF5,"1.24 fold enrichment (6-mer frequency, TF over GST control)"
same,binding signal,ETV3,"1.34 fold enrichment (6-mer frequency, TF over GST control)"
same,binding signal,ETV6,"1.41 fold enrichment (6-mer frequency, TF over GST control)"
